# Test results as given in PubChem BioAssay (NCI).
# The panel holds about 83,000 compounds, 20% with a hit somewhere; the sample as a whole holds those more often.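 Method: cells in 96-well plates; compound added at one concentration; 48 h incubation; percent growth measured; values under 10 scored active.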 Unmarked numbers belong to inactive results. Calls of active or inactive are those of the source.
# System: A549/ATCC NSCLC
# Assay: NCI-60 one-dose screen, 48 h (100 = growth as untreated, 0 = no growth, -100 = all killed)
# Settings: 10 µM
row,Compound,growth
1,CNC(=O)c1cccc(N2CCc3c2ccc(NC(=O)Nc2ccc(N4CCN(C)CC4)c(C(F)(F)F)c2)c3F)c1,-86% (active)
2,CC(=O)Nc1ccc(-n2cnc3cc(-c4ccc(O)cc4)ccc32)cc1C,47.5%
3,CN(C)c1nc(NCCNS(=O)(=O)c2ccc(C(=O)/C=C/c3ccccc3)cc2)nc(Nc2ccc(F)cc2)n1,45.4%
4,O=C1CCC(N2Cc3c(C#CCCCNC(=O)c4ccc(NC(=O)[C@@H]5NC6(CCCCC6)[C@@]6(C(=O)Nc7cc(Cl)ccc76)[C@H]5c5cccc(Cl)c5F)cc4)cccc3C2=O)C(=O)N1 (stereo partly specified),34.5%
5,COc1cc(C2CC(c3ccccc3)=Nc3c(N)nc(N)nc3N2)ccc1Oc1nc(Nc2ccc(F)cc2)nc(N(C)C)n1 (stereo unspecified),66.3%
6,CCOC(=O)C1=C(N)N(c2ccc(Cl)cc2)C2=C(C(=O)CC(C)(C)C2)C1c1ccc(N2CCOCC2)cc1 (stereo unspecified),90%
7,O=C(c1ccc(Cl)cc1)C1[C@H](c2ccccc2Br)[C@@H](c2ccccc2)NC12C(=O)Nc1ccc(Cl)cc12 (stereo partly specified),19.8%
8,Nc1nc(Nc2ccc(Cl)cc2)nn1Cc1cccc(Br)c1,45%
9,O=S(=O)(Nc1ncccn1)c1ccc(-n2c(-c3ccccc3)nc(-c3ccccc3)c2-c2ccccc2)cc1,89.7%
10,CN1CCc2c(sc3ncnc(N/N=C/c4cn(-c5ccccc5)nc4-c4ccc(Cl)cc4)c23)C1,26.3%
11,Nc1nnc(-c2c[nH]c3ncccc23)c(-c2c[nH]c3ccc(Br)cc23)n1,58.9%
